We go through one molecule from ChEMBL document CHEMBL2218924, “A broad activity screen in support of a chemogenomic map for kinase signalling research and drug discovery” (Biochem J, 2013).

The target of assay [1] is Tyrosine-protein kinase SYK (Homo sapiens) (UniProt P43405). Conditions: at 10 µM.
For assay [2], the target named is T1, Mitogen-activated protein kinase kinase kinase 7 (Homo sapiens) (UniProt O43318).
T1 sequence (whole entry): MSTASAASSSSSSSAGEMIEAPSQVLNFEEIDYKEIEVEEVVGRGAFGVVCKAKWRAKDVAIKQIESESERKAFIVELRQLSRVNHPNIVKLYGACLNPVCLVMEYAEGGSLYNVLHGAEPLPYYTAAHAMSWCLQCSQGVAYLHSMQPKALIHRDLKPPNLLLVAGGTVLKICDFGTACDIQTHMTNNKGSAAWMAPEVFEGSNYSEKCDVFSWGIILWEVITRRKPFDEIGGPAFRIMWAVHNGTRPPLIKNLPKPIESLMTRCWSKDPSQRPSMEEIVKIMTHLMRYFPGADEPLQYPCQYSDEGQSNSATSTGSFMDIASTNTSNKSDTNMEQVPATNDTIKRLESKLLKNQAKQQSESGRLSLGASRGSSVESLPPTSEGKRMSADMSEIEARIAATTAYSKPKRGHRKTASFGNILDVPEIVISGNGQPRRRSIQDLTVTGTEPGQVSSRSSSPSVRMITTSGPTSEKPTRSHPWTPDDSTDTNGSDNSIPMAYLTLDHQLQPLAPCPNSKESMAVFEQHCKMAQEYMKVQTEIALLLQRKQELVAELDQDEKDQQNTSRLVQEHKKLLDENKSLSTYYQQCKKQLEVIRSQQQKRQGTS
The following applies: at 1 µM.

In assay [3] the target is T1, Mitogen-activated protein kinase kinase kinase 7 (Homo sapiens). Conditions: at 10 µM.
Assay [4] has as its target T2, Serine/threonine-protein kinase TAO1 (Homo sapiens) (UniProt Q7L7X3).
T2 sequence (whole entry): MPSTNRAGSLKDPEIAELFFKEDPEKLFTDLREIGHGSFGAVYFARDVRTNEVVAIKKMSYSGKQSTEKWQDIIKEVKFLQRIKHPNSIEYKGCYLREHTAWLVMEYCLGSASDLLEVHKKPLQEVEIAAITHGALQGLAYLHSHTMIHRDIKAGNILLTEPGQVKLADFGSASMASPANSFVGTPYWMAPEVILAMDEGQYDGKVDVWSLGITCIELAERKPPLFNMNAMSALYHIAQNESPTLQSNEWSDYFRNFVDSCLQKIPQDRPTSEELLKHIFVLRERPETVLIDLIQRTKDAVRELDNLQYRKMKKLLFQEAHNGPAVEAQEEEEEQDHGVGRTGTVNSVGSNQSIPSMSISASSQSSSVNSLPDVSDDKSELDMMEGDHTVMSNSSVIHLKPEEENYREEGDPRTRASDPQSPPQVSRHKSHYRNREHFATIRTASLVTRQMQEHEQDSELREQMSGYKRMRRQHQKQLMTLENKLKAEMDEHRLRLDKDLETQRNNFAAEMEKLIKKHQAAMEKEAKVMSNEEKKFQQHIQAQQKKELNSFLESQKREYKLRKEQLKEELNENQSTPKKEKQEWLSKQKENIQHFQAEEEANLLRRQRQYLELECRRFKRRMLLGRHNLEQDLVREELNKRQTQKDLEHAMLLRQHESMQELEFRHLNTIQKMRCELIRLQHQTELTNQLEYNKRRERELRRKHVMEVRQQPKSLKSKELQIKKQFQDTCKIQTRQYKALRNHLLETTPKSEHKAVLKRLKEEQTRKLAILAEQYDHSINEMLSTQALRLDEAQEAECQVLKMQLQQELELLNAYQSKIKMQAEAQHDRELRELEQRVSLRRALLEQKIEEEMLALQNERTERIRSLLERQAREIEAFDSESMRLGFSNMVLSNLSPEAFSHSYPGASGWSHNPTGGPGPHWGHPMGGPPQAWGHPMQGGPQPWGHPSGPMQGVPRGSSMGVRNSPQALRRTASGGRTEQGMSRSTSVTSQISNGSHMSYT
The following applies: at 1 µM.

The target in assay [5] is T2, Serine/threonine-protein kinase TAO1 (Homo sapiens). Conditions: at 10 µM.
The target of assay [6] is T3, Serine/threonine-protein kinase TAO2 (Homo sapiens) (UniProt Q9UL54).
T3 sequence (whole entry): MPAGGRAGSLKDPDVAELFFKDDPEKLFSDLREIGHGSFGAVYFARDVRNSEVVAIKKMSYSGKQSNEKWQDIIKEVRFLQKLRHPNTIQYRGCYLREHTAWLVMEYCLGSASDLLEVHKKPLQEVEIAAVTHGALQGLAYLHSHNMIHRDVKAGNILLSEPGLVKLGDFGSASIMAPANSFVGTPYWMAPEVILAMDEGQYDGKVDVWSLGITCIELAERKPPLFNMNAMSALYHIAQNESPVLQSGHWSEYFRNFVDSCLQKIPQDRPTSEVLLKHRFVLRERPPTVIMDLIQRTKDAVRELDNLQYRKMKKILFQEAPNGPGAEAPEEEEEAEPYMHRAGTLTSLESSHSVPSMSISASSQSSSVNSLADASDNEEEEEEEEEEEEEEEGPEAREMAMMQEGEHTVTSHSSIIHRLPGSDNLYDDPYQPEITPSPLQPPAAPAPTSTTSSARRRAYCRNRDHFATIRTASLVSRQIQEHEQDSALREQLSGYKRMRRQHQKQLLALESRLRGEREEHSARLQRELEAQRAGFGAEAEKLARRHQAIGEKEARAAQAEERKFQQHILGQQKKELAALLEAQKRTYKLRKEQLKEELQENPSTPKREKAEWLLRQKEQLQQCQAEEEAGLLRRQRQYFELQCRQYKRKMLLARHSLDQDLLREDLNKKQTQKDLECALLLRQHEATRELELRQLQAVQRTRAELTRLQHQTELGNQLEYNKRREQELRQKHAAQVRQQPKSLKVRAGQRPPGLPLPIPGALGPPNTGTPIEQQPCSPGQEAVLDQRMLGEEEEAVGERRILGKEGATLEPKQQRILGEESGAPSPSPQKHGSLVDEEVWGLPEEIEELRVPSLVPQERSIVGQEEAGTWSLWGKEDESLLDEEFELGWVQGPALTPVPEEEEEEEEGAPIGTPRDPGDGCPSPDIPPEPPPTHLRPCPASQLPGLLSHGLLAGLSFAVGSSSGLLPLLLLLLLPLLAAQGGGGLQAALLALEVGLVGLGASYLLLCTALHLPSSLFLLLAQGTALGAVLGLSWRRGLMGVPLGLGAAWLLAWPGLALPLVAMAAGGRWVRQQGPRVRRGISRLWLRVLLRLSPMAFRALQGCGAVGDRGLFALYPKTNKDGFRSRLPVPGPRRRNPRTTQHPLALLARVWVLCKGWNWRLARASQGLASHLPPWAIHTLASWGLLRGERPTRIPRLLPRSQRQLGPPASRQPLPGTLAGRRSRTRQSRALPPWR
Conditions: at 1 µM.

In assay [7] the target is T3, Serine/threonine-protein kinase TAO2 (Homo sapiens). Conditions: at 10 µM.
Assay [8] concerns the target T4, Serine/threonine-protein kinase TAO3 (Homo sapiens) (UniProt Q9H2K8).
T4 sequence (whole entry): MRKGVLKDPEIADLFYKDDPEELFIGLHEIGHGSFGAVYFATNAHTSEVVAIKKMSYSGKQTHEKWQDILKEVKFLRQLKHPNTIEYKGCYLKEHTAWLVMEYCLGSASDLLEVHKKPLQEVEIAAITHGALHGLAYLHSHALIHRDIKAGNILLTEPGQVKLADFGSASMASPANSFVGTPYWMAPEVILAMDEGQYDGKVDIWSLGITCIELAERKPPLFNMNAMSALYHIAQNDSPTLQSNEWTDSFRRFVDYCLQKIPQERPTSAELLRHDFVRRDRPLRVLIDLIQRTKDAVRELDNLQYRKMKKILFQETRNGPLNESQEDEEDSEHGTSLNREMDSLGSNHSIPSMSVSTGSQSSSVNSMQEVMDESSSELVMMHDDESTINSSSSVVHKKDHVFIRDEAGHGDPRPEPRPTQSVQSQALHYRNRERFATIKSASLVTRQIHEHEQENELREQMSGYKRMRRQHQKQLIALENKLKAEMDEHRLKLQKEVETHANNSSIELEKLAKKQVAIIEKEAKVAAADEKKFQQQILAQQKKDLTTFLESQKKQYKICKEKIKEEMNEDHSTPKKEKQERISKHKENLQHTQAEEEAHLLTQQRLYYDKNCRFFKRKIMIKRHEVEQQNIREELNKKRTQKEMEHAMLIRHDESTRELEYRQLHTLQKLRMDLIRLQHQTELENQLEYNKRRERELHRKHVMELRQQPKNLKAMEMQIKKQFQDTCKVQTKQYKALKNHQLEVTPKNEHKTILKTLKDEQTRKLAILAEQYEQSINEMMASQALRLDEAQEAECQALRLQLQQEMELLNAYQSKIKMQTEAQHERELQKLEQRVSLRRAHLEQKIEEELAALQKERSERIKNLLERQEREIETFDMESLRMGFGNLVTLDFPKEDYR
The following applies: at 1 µM.

In assay [9] the target is T4, Serine/threonine-protein kinase TAO3 (Homo sapiens). The following applies: at 10 µM.
The target of assay [10] is T5, Serine/threonine-protein kinase TBK1 (Homo sapiens) (UniProt Q9UHD2).
T5 sequence (whole entry): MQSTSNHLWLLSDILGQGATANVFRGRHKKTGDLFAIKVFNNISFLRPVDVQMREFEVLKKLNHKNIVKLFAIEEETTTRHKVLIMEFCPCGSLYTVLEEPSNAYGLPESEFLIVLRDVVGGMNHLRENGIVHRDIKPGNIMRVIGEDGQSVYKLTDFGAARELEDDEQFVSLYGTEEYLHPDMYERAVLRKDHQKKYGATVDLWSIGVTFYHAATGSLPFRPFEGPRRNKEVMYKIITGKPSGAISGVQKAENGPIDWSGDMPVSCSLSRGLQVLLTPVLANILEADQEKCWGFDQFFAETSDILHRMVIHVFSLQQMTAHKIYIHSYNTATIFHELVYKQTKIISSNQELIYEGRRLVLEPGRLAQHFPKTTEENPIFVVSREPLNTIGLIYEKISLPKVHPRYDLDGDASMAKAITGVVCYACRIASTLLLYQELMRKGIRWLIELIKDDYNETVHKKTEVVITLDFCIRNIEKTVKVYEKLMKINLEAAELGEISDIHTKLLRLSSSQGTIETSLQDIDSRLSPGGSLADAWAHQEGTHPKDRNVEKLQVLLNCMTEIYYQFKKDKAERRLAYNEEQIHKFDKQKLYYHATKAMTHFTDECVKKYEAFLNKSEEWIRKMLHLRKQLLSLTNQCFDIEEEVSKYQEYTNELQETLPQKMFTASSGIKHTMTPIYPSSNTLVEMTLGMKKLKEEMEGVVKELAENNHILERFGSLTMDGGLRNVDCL
Conditions: at 1 µM.

Assay [11] deals with T5, Serine/threonine-protein kinase TBK1 (Homo sapiens). The following applies: at 10 µM.
Assay [12] deals with T6, TGF-beta receptor type-1 (Homo sapiens) (UniProt P36897).
T6 sequence (whole entry): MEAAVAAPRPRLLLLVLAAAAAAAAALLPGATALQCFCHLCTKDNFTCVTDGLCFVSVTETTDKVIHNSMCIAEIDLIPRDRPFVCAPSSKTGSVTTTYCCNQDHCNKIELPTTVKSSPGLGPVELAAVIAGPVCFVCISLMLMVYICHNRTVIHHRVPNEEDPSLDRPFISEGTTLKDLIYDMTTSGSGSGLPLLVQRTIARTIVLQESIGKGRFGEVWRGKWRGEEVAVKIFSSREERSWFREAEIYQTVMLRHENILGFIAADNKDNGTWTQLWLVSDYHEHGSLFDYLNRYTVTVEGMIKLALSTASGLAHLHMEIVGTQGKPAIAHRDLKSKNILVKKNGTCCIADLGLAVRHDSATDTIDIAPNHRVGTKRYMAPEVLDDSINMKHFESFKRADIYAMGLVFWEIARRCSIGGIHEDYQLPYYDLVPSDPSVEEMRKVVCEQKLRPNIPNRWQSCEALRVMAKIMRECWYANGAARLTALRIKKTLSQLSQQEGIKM
Conditions: at 1 µM.

The target of assay [13] is T6, TGF-beta receptor type-1 (Homo sapiens). Conditions: at 10 µM.
In assay [14] the target is T7, Inhibitor of nuclear factor kappa-B kinase subunit beta (Homo sapiens) (UniProt O14920).
T7 sequence (whole entry): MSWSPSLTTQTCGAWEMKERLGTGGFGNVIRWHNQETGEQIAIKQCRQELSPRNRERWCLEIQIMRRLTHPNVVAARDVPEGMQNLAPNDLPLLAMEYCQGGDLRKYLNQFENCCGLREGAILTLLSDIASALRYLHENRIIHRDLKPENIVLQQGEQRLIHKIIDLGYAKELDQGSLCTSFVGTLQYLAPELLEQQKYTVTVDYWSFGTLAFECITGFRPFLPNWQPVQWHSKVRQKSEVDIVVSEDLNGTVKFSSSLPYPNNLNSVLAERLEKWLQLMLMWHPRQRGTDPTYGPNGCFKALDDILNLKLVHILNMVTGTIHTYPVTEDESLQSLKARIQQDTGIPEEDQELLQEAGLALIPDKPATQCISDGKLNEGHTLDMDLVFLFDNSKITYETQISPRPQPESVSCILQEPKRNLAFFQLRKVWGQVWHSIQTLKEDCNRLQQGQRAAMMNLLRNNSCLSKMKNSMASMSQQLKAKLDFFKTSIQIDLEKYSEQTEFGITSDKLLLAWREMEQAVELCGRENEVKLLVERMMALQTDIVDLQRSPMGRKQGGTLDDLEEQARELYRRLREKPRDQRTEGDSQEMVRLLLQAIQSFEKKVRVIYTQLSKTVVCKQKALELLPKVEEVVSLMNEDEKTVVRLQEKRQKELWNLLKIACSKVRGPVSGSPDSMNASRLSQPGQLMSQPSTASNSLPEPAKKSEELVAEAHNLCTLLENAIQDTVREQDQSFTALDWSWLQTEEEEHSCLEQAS
Conditions: at 1 µM.

Assay [15] addresses T7, Inhibitor of nuclear factor kappa-B kinase subunit beta (Homo sapiens). The following applies: at 10 µM.

On to `CC(=O)c1ccc(N2CCOCC2)cc1O`, for which the residual activity in assay [1] amounted to 101%; in assay [2], 93%; in assay [3] it was 90%; in assay [4], 103%; in assay [5], 95%; in [6], 92%. Also, the residual activity in assay [7] was found to be 94%; in assay [8], 101%; in [9], 91%; in assay [10] it was 74%; in assay [11] it was 70%; in [12], 83%. For the same molecule, the residual activity in assay [13] amounted to 90%; in [14], 104%; in assay [15], 102%.
